# Test results published in PubChem BioAssay (EPA / NIEHS).
# Active and inactive are the calls of the source. The calls were made as follows: active = hit-call score of the fitted dose curve at least 0.9, where 1 is the maximum; inactive = score below 0.9.
# Test: BSK_3C_TissueFactor: BioMAP Diversity Plus: 3C Assay for Tissue Factor Biomarker Activity (AID 2282997)
# Details: BioMAP 3C HUVEC, tissue factor biomarker readout; actives raise or lower the signal
# Description: BSK_3C is a cell-based, multiplexed-readout assay that uses umbilical vein endothelium, a human vascular primary cell, with measurements taken at 24 hours after chemical dosing in a 96-well plate.BSK_3C_TissueFactor is an assay component measured in the BSK_3C assay. It measures Tissue Factor antibody related to regulation of gene expression using ELISA technology.Data from the assay component BSK_3C_TissueFactor was analyzed into 1 assay endpoint. This assay endpoint, BSK_3C_TissueFactor, was analyzed with bidirectional fitting relative to DMSO as the negative control and baseline of activity. Using a type of binding reporter, gain or loss-of-signal activity can be used to understand changes in the signaling as they relate to the gene F3. Furthermore, this assay endpoint can be referred to as a primary readout, because this assay has produced multiple assay endpoints where this one serves a signaling function. To generalize the intended target to other relatable targets, this assay endpoint is annotated to the cytokine intended target family, where the subfamily is coagulation factor.
# The levels of cell surface (or secreted, indicated by the prefix "s") biomarker endpoints were measured by ELISA. Overt cytotoxicity to cells in confluent adherent cultures (all systems other than the BT system) was assessed by measuring total protein levels using sulforhodamine B (SRB) staining in parallel cultures at the time of biomarker measurements, indicated as SRB endpoints. For proliferation assays for adherent cell types, individual cell types are cultured at sub-confluence and relative cell numbers quantified by SRB staining at time points optimized for each system (48 h: 3C and CASM3C systems; 72 h: BT and HDF3CGF systems; 96 h: SAg system). SRB was performed by staining cells with 0.1% SRB after fixation with 10% TCA and reading wells at 560 nm.Viability and proliferation of PBMC (T cells) was quantified by Alamar Blue reduction for the SAg and BT systems. For PBMC viability (referred to as PBMC Cytotoxicity within the assay endpoint names), cells were plated (75,000/well in a 96-well plate) and then chemical samples added for 1 h before addition of activators, SEB and TSST-1 (20 ng/mL final concentration each). Cells were incubated for 90 h. Then, Alamar Blue (20 uL/well) (Invitrogen, Cat DAL1100) was added for 6 h, and the plates were read with a fluorescence microplate reader at 546/580 nm (excitation/emission). For PBMC proliferation, cells were plated and activated as above but incubated for only 16 h prior to addition of Alamar Blue. Plates were read after 6 h.
Compound,outcome,AC50
NC(N)=O,inactive,
CCCC(CCC)C(=O)O,inactive,
c1ccc2c(c1)-c1cccc3c1c-2cc1ccccc13,inactive,
c1ccc2cc3ccccc3cc2c1,,2.03 µM (active)
CCCCCCCCCCCCCCCCOS(=O)(=O)O,inactive,
FC(F)(F)C(F)(F)C(F)(F)C(F)(F)C(F)(F)C(F)(F)I,inactive,
CCCc1ccccc1,inactive,
O=C(NO)C1(NS(=O)(=O)c2ccc(Oc3ccc(F)cc3)cc2)CCOCC1,inactive,
Cn1c(=O)c2[nH]cnc2n(C)c1=O,inactive,
COc1cc2c(c(OC)c1OC)-c1ccc(OC)c(=O)cc1[C@@H](NC(C)=O)CC2,inactive,
C[C@@H](Oc1ccc(CNC(=O)c2cccnc2Oc2ccc3c(c2)OCO3)c(F)c1)C(=O)O,inactive,
Cc1nccn1-c1ccc(Sc2cccc(C3(C(N)=O)CCOCC3)c2)cc1,,8.83 µM (active)
CC(C)CCCCCCOC(=O)C1CCCCC1C(=O)OCCCCCCC(C)C (stereo not given),inactive,
CCCCCCOC(=O)CC(CC(=O)OCCCCCC)(OC(=O)CCC)C(=O)OCCCCCC,inactive,
C[C@]12C=CC(=O)C=C1CC[C@H]1[C@@H]3C[C@@H](O)[C@](O)(C(=O)CO)[C@@]3(C)C[C@H](O)[C@@]12F,inactive,
OCCC(F)(F)C(F)(F)C(F)(F)C(F)(F)F,inactive,
CCCCCCCCCC,inactive,
CCc1cccc(CC)c1N,inactive,
CC[C@H](C)C(=O)O[C@H]1C[C@H](O)C=C2C=C[C@H](C)[C@H](CC[C@@H](O)C[C@@H](O)CC(=O)O)[C@H]21,inactive,
CCCCN1C(=O)[C@@H]([C@H](O)C2CCCCC2)NC(=O)C12CCN(Cc1ccc(Oc3ccc(C(=O)O)cc3)cc1)CC2,inactive,

Compound,outcome,AC50
CCCOc1ccc(S(=O)(=O)N2CCN(CC)CC2)cc1-c1nc2c(CC)n(Cc3ccccn3)nc2c(=O)[nH]1,inactive,
OCCNCCO,inactive,
CCCCCCCCN(C)C,inactive,
C=CN1CCCC1=O,inactive,
O=S(=O)(O)c1ccc(N=Nc2c(O)ccc3cc(S(=O)(=O)O)ccc23)cc1,inactive,
CCOc1ccc2[nH]cc(C(=O)NCc3ccccc3)c(=O)c2n1,inactive,
OC[C@H]1O[C@@](CO)(O[C@H]2O[C@H](CO)[C@@H](O)[C@H](O)[C@H]2O)[C@@H](O)[C@@H]1O,inactive,
CCOC(N)=O,inactive,
OCC(CO)(CO)CO,inactive,
Cn1cc[nH]c1=S,inactive,
CC(C)C(=O)Nc1ccc([N+](=O)[O-])c(C(F)(F)F)c1,inactive,
O=C(O)c1cccc(C(=O)O)c1,inactive,
S=P(N1CC1)(N1CC1)N1CC1,inactive,
CCCCCOC(C)=O,inactive,
CC1(C)C(=O)N(Cl)C(=O)N1Cl,inactive,
OCc1ccccc1,inactive,
O=S(=O)(O)CCC(F)(F)C(F)(F)C(F)(F)C(F)(F)C(F)(F)C(F)(F)F,inactive,
CCc1ccc(O)c(C(C)(C)C)c1,,32.2 µM (active)
CCCCC(CC)C(=O)OCCOCCOCCOC(=O)C(CC)CCCC (stereo not given),inactive,
Nc1ccn([C@@H]2O[C@H](CO)[C@@H](O)[C@@H]2O)c(=O)n1,inactive,
